Laboratory results: PubChem BioAssay (NCI)
Compounds without any hit were thinned out: in the full panel of roughly 79,000, 15% have a hit. The source made the active and inactive calls. Rule as the data show it: active = growth inhibition above about 70%; inactive = the rest.

Columns and labels:
[1] = NCI Yeast Anticancer Drug Screen. Data for the rad52 strain (AID 147);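 also: 0% = growth of vehicle-treated control cultures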; details: S. cerevisiae rad52 mutant growth inhibition, stronger effect = higher value
In short: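 DNA repair-defective yeast; compound exposure; growth scored against vehicle controls.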

[2] = NCI Yeast Anticancer Drug Screen. Data for the wt1 strain (AID 149);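 also: 0% = growth of vehicle-treated wt1 cultures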; details: S. cerevisiae wt1 strain (SPY 50644) growth inhibition, stronger effect = higher value
In short: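 Growth inhibition read against vehicle controls after compound exposure of the wt1 yeast strain.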

[3] = NCI Yeast Anticancer Drug Screen. Data for the rad50EPP+ strain (AID 151);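 also: 0% = growth of vehicle-treated control cultures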; details: S. cerevisiae rad50 mutant strain, stronger effect = higher value
In short: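 rad50EPP+ yeast treated with test compounds. Readout: growth vs vehicle control.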

[4] = NCI Yeast Anticancer Drug Screen. Data for the mgt1 strain (AID 153); details: S. cerevisiae mgt1 mutant growth inhibition, stronger effect = higher value
In short: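 Growth inhibition relative to vehicle controls was scored for the mgt1 yeast strain after compound exposure.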

[5] = NCI Yeast Anticancer Drug Screen. Data for the rad50 strain (AID 155);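 also: 0% = growth of vehicle-only cultures of the same strain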; details: S. cerevisiae rad50 strain growth inhibition, stronger effect = higher value
In short: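 Readout: growth inhibition relative to vehicle-treated cultures. Compound exposure was carried out in a genetically defined yeast strain deficient in DNA damage repair.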

[6] = NCI Yeast Anticancer Drug Screen. Data for the mec2-1 strain (AID 157); details: S. cerevisiae mec2-1 strain, stronger effect = higher value
In short: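 Growth inhibition is read against vehicle-treated controls after compound exposure of the mec2-1 yeast strain, which is defective in DNA damage repair or cell cycle control.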

[7] = NCI Yeast Anticancer Drug Screen. Data for the rad14 strain (AID 159);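 also: 0% = growth of vehicle-treated control cultures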; details: S. cerevisiae rad14 strain growth inhibition, stronger effect = higher value
In short: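 Growth inhibition vs vehicle controls; genetically altered yeast strain (DNA damage repair defect) treated with test compounds.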

[8] = NCI Yeast Anticancer Drug Screen. Data for the sgs1 mgt1 strain (AID 161);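 also: 0% = growth of cultures given vehicle only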; details: S. cerevisiae sgs1 mgt1 strain, stronger effect = higher value
In short: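 Yeast cells carrying a defined DNA-repair defect were exposed to test compounds. Growth inhibition was measured relative to vehicle-treated controls.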

[9] = NCI Yeast Anticancer Drug Screen. Data for the CLN2oe strain (AID 163);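 also: 0% = growth of vehicle-only control cultures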; details: S. cerevisiae CLN2oe strain, stronger effect = higher value
In short: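 Compound-treated yeast; growth vs vehicle ctrl = % inhibition. Genetically altered strain (cell-cycle control).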

[10] = NCI Yeast Anticancer Drug Screen. Data for the cln2 rad14 strain (AID 165);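 also: 0% = growth equal to vehicle treated cultures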; details: S. cerevisiae cln2 rad14 strain, stronger effect = higher value
In short: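 Growth inhibition, relative to vehicle-treated controls, is the read-out. The test organism is a yeast strain with defined genetic alterations, cln2 rad14.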

[11] = NCI Yeast Anticancer Drug Screen. Data for the bub3 strain (AID 167); details: S. cerevisiae bub3 mutant strain, stronger effect = higher value
In short: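 Readout: yeast growth inhibition, expressed relative to vehicle-only wells. The test organism is a mutant strain from a panel with lesions in DNA repair or checkpoint genes.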

[12] = NCI Yeast Anticancer Drug Screen. Data for the wt2 strain (AID 169);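 also: 0% = growth of vehicle-treated yeast cultures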; details: S. cerevisiae wt2 strain growth inhibition, stronger effect = higher value
In short: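 Compound exposure of yeast; growth compared with vehicle controls; inhibition reported.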

[13] = NCI Yeast Anticancer Drug Screen. Data for the mlh1 strain (AID 171);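 also: 0% = growth of vehicle-treated control cultures of the same strain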; details: S. cerevisiae mlh1 strain growth inhibition, stronger effect = higher value
In short: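 Compounds are applied to a genetically altered yeast strain, and its growth is compared with that of vehicle-treated cultures to give percent inhibition.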

[14] = NCI Yeast Anticancer Drug Screen. Data for the sgs1 strain (AID 173);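 also: 0% = growth of vehicle-only control cultures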; details: S. cerevisiae sgs1 mutant, stronger effect = higher value
In short: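 Compounds applied to genetically altered yeast; growth compared with vehicle-treated cultures to give % inhibition.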

[15] = NCI Yeast Anticancer Drug Screen. Data for the mlh1 rad18 strain (AID 175); details: S. cerevisiae mlh1 rad18 strain growth inhibition, stronger effect = higher value
In short: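 Cells of a genetically altered yeast strain, deficient in DNA damage repair, were treated with compound. Their growth was then compared with that of vehicle-treated cultures to give inhibition.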

[16] = NCI Yeast Anticancer Drug Screen. Data for the rad18 strain (AID 177); details: S. cerevisiae rad18 mutant growth inhibition, stronger effect = higher value
In short: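 Compounds are applied to a repair-deficient yeast strain, and growth is compared with that of vehicle-treated cultures to give percent inhibition.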

[17] = at 5.0 µM (retest, dose inferred, filed as 0.5)
[18] = at 50.0 µM (retest, dose inferred, filed as 5.0)

Measured: growth inhibition

Cc1c(-c2ccccn2)ccc2ccccc12
active: [3]; at 100.0 µM 71% | [4]; at 100.0 µM 88% | [5]; at 100.0 µM 73% | [8]; at 50.0 µM 80.8% | [11]; at 33.0 µM 70% | [11]; [18] 90% | [11]; at 50.0 µM 94.2% | [11]; at 100.0 µM 96% | [14]; at 100.0 µM 83%
inactive: [1]; at 1.2 µM -2% | [1]; at 3.7 µM -1% | [1]; at 11.0 µM 0% | [1]; at 33.0 µM 2% | [1]; at 100.0 µM 46% | [2]; at 1.2 µM -1% | [2]; at 3.7 µM 0% | [2]; at 11.0 µM -3% | [2]; at 33.0 µM -4% | [2]; at 100.0 µM 18% | [3]; at 1.2 µM -3% | [3]; at 3.7 µM 0% | [3]; at 11.0 µM 10% | [3]; at 33.0 µM 43% | [4]; at 1.2 µM 0% | [4]; at 3.7 µM -1% | [4]; at 11.0 µM -3% | [4]; at 33.0 µM 0% | [5]; at 1.2 µM 6% | [5]; at 3.7 µM 37% | [5]; [17] 1% | [5]; at 11.0 µM 44% | [5]; at 33.0 µM 15% | [5]; [18] 15% | [5]; at 50.0 µM 21.8% | [6]; at 1.2 µM -1% | [6]; at 3.7 µM 0% | [6]; [17] 1% | [6]; at 11.0 µM 1% | [6]; at 33.0 µM -1% | [6]; [18] 15% | [6]; at 50.0 µM 44.5% | [6]; at 100.0 µM 50% | [7]; at 1.2 µM 0% | [7]; at 3.7 µM 0% | [7]; at 11.0 µM 1% | [7]; at 33.0 µM 6% | [7]; at 100.0 µM 43% | [8]; [17] -2% | [8]; [18] 46% | [9]; at 1.2 µM -10% | [9]; at 3.7 µM -3% | [9]; at 11.0 µM -7% | [9]; at 33.0 µM -12% | [9]; at 100.0 µM -4% | [10]; [17] 1% | [10]; [18] 3% | [10]; at 50.0 µM 25.4% | [11]; at 1.2 µM 3% | [11]; at 3.7 µM 7% | [11]; [17] 18% | [11]; at 11.0 µM 24% | [12]; at 1.2 µM -2% | [12]; at 3.7 µM 7% | [12]; at 11.0 µM -4% | [12]; at 33.0 µM -3% | [12]; at 100.0 µM 43% | [13]; at 1.2 µM 0% | [13]; at 3.7 µM -1% | [13]; at 11.0 µM -76% | [13]; at 33.0 µM 0% | [13]; at 100.0 µM 39% | [14]; at 1.2 µM -2% | [14]; at 3.7 µM -1% | [14]; at 11.0 µM 1% | [14]; at 33.0 µM 24% | [15]; [17] -1% | [15]; [18] 20% | [15]; at 50.0 µM 59.8% | [16]; at 1.2 µM -1% | [16]; at 3.7 µM 2% | [16]; at 11.0 µM 6% | [16]; at 33.0 µM 13% | [16]; at 100.0 µM 67%

Cc1cc2c(cc1C)[n+]([O-])c(-c1nc3ccccc3s1)c(N)[n+]2[O-]
active: [1]; at 100.0 µM 88% | [3]; at 33.0 µM 82% | [3]; at 100.0 µM 97% | [4]; at 100.0 µM 94% | [5]; at 50.0 µM 87.8% | [5]; at 100.0 µM 93% | [6]; [18] 79% | [6]; at 50.0 µM 76% | [6]; at 100.0 µM 97% | [7]; at 100.0 µM 85% | [8]; [18] 89% | [8]; at 50.0 µM 80.6% | [10]; at 50.0 µM 81.5% | [11]; [18] 92% | [11]; at 50.0 µM 93.7% | [11]; at 100.0 µM 96% | [14]; at 100.0 µM 79% | [15]; [18] 90% | [15]; at 50.0 µM 94.9% | [16]; at 100.0 µM 91%
inactive: [1]; at 1.2 µM 2% | [1]; at 3.7 µM 10% | [1]; at 11.0 µM 20% | [1]; at 33.0 µM 35% | [2]; at 1.2 µM 10% | [2]; at 3.7 µM 13% | [2]; at 11.0 µM 17% | [2]; at 33.0 µM 20% | [2]; at 100.0 µM 25% | [3]; at 1.2 µM 1% | [3]; at 3.7 µM 15% | [3]; at 11.0 µM 44% | [4]; at 1.2 µM 11% | [4]; at 3.7 µM 18% | [4]; at 11.0 µM 23% | [4]; at 33.0 µM 40% | [5]; at 1.2 µM 0% | [5]; at 3.7 µM 10% | [5]; [17] 3% | [5]; at 11.0 µM 23% | [5]; at 33.0 µM 40% | [5]; [18] 58% | [6]; at 1.2 µM 11% | [6]; at 3.7 µM 21% | [6]; [17] 23% | [6]; at 11.0 µM 26% | [6]; at 33.0 µM 37% | [7]; at 1.2 µM 1% | [7]; at 3.7 µM 14% | [7]; at 11.0 µM 22% | [7]; at 33.0 µM 29% | [8]; [17] 28% | [9]; at 1.2 µM -1% | [9]; at 3.7 µM 5% | [9]; at 11.0 µM 18% | [9]; at 33.0 µM 10% | [9]; at 100.0 µM 25% | [10]; [17] 2% | [10]; [18] 41% | [11]; at 1.2 µM 11% | [11]; at 3.7 µM 32% | [11]; [17] 47% | [11]; at 11.0 µM 46% | [11]; at 33.0 µM 53% | [12]; at 1.2 µM 14% | [12]; at 3.7 µM 18% | [12]; at 11.0 µM 18% | [12]; at 33.0 µM 21% | [12]; at 100.0 µM 58% | [13]; at 1.2 µM 6% | [13]; at 3.7 µM 14% | [13]; at 11.0 µM 17% | [13]; at 33.0 µM 20% | [13]; at 100.0 µM 55% | [14]; at 1.2 µM 10% | [14]; at 3.7 µM 21% | [14]; at 11.0 µM 24% | [14]; at 33.0 µM 39% | [15]; [17] 33% | [16]; at 1.2 µM 4% | [16]; at 3.7 µM 20% | [16]; at 11.0 µM 36% | [16]; at 33.0 µM 63%
